# Test results taken from the supplement of paper PMC8728848.
# Many of the other results were omitted from the sample, so the strongest signals are more common in it than they were.
# What was measured:
# Test in all cases: glycan array binding signal (z-score within array); higher = stronger binding
# Conditions in all cases: glycan notation: IUPAC condensed, linker removed
# [1] = target: Fuc(a1-2)Gal6S(b1-4)Glc6S
# Method in brief: (§1)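 Columns mapping to the same glycan were averaged after glycan names were converted to IUPAC-condensed notation. The data come from 3228 arrays in the Consortium for Functional Glycomics database, limited to those with an available protein sequence. Binding is reported as a within-array Z-score averaged across arrays of one protein sequence and across linkers.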
# [2] = target: Fuc(a1-2)[Gal(a1-3)]Gal(b1-4)GlcNAc
# Method in brief: as §1
# [3] = target: Fuc(a1-2)[GalNAc(a1-3)]Gal(b1-3)GlcNAc
# Method in brief: as §1
# [4] = target: Fuc(a1-2)[GalNAc(a1-4)]Gal(b1-4)GlcNAc
# Method in brief: as §1
# Fuc(a1-3)GlcNAc = target: Fuc(a1-3)GlcNAc
# Method in brief: as §1
# [5] = target: Fuc(a1-3)[Gal(b1-4)]GlcNAc(b1-2)Man(a1-6)[Gal(b1-4)GlcNAc(b1-2)Man(a1-3)]Man(b1-4)GlcNAc(b1-4)GlcNAc
# Method in brief: as §1
# Fuc(a1-4)GlcNAc = target: Fuc(a1-4)GlcNAc
# Method in brief: as §1
# [6] = target: Gal(a1-3)[Gal(a1-4)]Gal(b1-4)GlcNAc
# Method in brief: as §1
# Gal(a1-4)Gal(b1-4)Glc = target: Gal(a1-4)Gal(b1-4)Glc
# Method in brief: as §1
# [7] = target: Gal(b1-4)GalNAc(a1-3)[Fuc(a1-2)]Gal(b1-4)GlcNAc
# Method in brief: as §1
# Gal(b1-4)Glc = target: Gal(b1-4)Glc
# Method in brief: as §1
# Gal(b1-4)Glc6S = target: Gal(b1-4)Glc6S
# Method in brief: as §1
# [8] = target: GlcNAc(a1-3)Gal(b1-4)GlcNAc
# Method in brief: as §1
# [9] = target: GlcNAc(a1-6)Gal(b1-4)GlcNAc
# Method in brief: as §1
# Neu5Ac(a2-3)Gal = target: Neu5Ac(a2-3)Gal
# Method in brief: as §1
# [10] = target: Neu5Ac(a2-3)Gal(b1-4)[Fuc(a1-3)]GlcNAc(b1-3)Gal(b1-4)GlcNAc
# Method in brief: as §1
# [11] = target: Neu5Ac(a2-3)Gal(b1-4)[Fuc(a1-3)]GlcNAc(b1-6)[Gal(b1-3)]GalNAc
# Method in brief: as §1
# [12] = target: Neu5Ac(a2-3)GalNAc(b1-4)GlcNAc
# Method in brief: as §1
# Neu5Ac(a2-6)Gal(b1-4)Glc = target: Neu5Ac(a2-6)Gal(b1-4)Glc
# Method in brief: as §1
# [13] = target: Neu5Ac(a2-6)Gal(b1-4)GlcNAc
# Method in brief: as §1
# [14] = target: Neu5Ac(a2-6)Gal(b1-4)GlcNAc(b1-2)Man(a1-3)[Gal(b1-4)GlcNAc(b1-2)Man(a1-6)]Man(b1-4)GlcNAc(b1-4)GlcNAc
# Method in brief: as §1
# [15] = target: Neu5Ac(a2-6)Gal(b1-4)GlcNAc(b1-2)Man(a1-3)[GlcNAc(b1-2)Man(a1-6)]Man(b1-4)GlcNAc(b1-4)GlcNAc
# Method in brief: as §1
# [16] = target: Neu5Ac(a2-6)Gal(b1-4)GlcNAc(b1-2)Man(a1-3)[Neu5Ac(a2-6)Gal(b1-4)GlcNAc(b1-2)Man(a1-6)]Man(b1-4)GlcNAc(b1-4)GlcNAc
# Method in brief: as §1
# [17] = target: Neu5Ac(a2-6)Gal(b1-4)GlcNAc(b1-2)Man(a1-6)[GlcNAc(b1-2)Man(a1-3)]Man(b1-4)GlcNAc(b1-4)GlcNAc
# Method in brief: as §1
# [18] = target: Neu5Ac(a2-6)Gal(b1-4)GlcNAc6S
# Method in brief: as §1
# [19] = target: Fuc(a1-2)Gal6S(b1-4)GlcNAc
# Method in brief: as §1
# [20] = target: Fuc(a1-2)[Gal(a1-3)]Gal(b1-4)Glc
# Method in brief: as §1
# [21] = target: Fuc(a1-2)[GalNAc(a1-3)]Gal(b1-4)GlcNAc
# Method in brief: as §1
# [22] = target: Fuc(a1-2)[GalNAc(a1-3)]Gal(b1-4)[Fuc(a1-3)]GlcNAc
# Method in brief: as §1
# Gal(b1-3)Gal(b1-4)GlcNAc = target: Gal(b1-3)Gal(b1-4)GlcNAc
# Method in brief: as §1
# [23] = target: Gal(b1-3)GalNAc(b1-4)[Neu5Ac(a2-3)]Gal(b1-4)Glc
# Method in brief: as §1
# [24] = target: Gal(b1-3)[Neu5Ac(a2-6)]GalNAc
# Method in brief: as §1
# [25] = target: Gal(b1-4)GlcNAc(a1-6)Gal(b1-4)GlcNAc
# Method in brief: as §1
# [26] = target: Gal(b1-4)GlcNAc(b1-3)Gal(b1-4)[Fuc(a1-3)]GlcNAc(b1-3)Gal(b1-4)[Fuc(a1-3)]GlcNAc
# Method in brief: as §1
# [27] = target: Gal(b1-4)GlcNAc(b1-3)[Gal(b1-4)GlcNAc(b1-6)]Gal(b1-4)GlcNAc
# Method in brief: as §1
# Gal3S6S(b1-4)GlcNAc6S = target: Gal3S6S(b1-4)GlcNAc6S
# Method in brief: as §1
# GalNAc(a1-3)Gal = target: GalNAc(a1-3)Gal
# Method in brief: as §1
# [28] = target: Man(a1-2)Man(a1-3)[Man(a1-2)Man(a1-6)]Man(a1-6)[Man(a1-2)Man(a1-2)Man(a1-3)]Man
# Method in brief: as §1
# Man(a1-3)[Man(a1-6)]Man = target: Man(a1-3)[Man(a1-6)]Man
# Method in brief: as §1
# [29] = target: Man(a1-3)[Man(a1-6)]Man(a1-6)[Man(a1-3)]Man(b1-4)GlcNAc(b1-4)GlcNAc
# Method in brief: as §1
# [30] = target: Neu5Ac(a2-3)Gal(b1-3)GalNAc6S
# Method in brief: as §1
# [31] = target: Neu5Ac(a2-3)Gal(b1-3)GlcNAc(b1-3)Gal(b1-3)GlcNAc
# Method in brief: as §1
# Neu5Ac(a2-8)Neu5Ac = target: Neu5Ac(a2-8)Neu5Ac
# Method in brief: as §1
# [32] = target: Neu5Ac(a2-3)Gal(b1-3)GlcNAc(b1-2)[Neu5Ac(a2-3)Gal(b1-3)GlcNAc(b1-4)]Man(a1-6)[Neu5Ac(a2-3)Gal(b1-3)GlcNAc(b1-2)Man(a1-3)]Man(b1-4)GlcNAc(b1-4)GlcNAc
# Method in brief: as §1
# [33] = target: Neu5Ac(a2-3)Gal(b1-3)[Neu5Ac(a2-6)]GalNAc
# Method in brief: as §1
# [34] = target: Neu5Ac(a2-3)Gal(b1-4)GlcNAc(b1-3)Gal
# Method in brief: as §1
# [35] = target: Neu5Ac(a2-3)Gal6S(b1-4)GlcNAc
# Method in brief: as §1
# [36] = target: Neu5Ac(a2-6)Gal(b1-4)GlcNAc(b1-3)Gal(b1-4)GlcNAc(b1-2)Man(a1-3)[Neu5Ac(a2-6)Gal(b1-4)GlcNAc(b1-3)Gal(b1-4)GlcNAc(b1-2)Man(a1-6)]GalNAc
# Method in brief: as §1
# [37] = target: Neu5Gc(a2-3)Gal(b1-4)GlcNAc(b1-3)Gal(b1-4)GlcNAc(b1-2)Man(a1-3)[Neu5Gc(a2-3)Gal(b1-4)GlcNAc(b1-3)Gal(b1-4)GlcNAc(b1-2)Man(a1-6)]Man(b1-4)GlcNAc(b1-4)GlcNAc
# Method in brief: as §1
# [38] = target: Neu5Gc(b2-6)Gal(b1-4)GlcNAc
# Method in brief: as §1
binder,measurement,setting,value
"SLR2P3F12 (Tachypleus tridentatus), TAL2_TACTR (protein) MEKGTPPTHDSDNWMGRAKKIGNGGWNQFQFLFFDPNGYLYAVSKDKLYKASPPQSDTDNWIARATEIGSGGWSGFKSLFFHPNGYLYAVHGQRLYKALPPVSNQD",glycan array binding signal (z-score),[1],-0.343
same,glycan array binding signal (z-score),[2],-0.417
same,glycan array binding signal (z-score),[3],0.556
same,glycan array binding signal (z-score),[4],2.01
same,glycan array binding signal (z-score),Fuc(a1-3)GlcNAc,-0.301
same,glycan array binding signal (z-score),[5],0.218
same,glycan array binding signal (z-score),Fuc(a1-4)GlcNAc,1.42
same,glycan array binding signal (z-score),[6],0.143
same,glycan array binding signal (z-score),Gal(a1-4)Gal(b1-4)Glc,-0.342
same,glycan array binding signal (z-score),[7],-0.208
same,glycan array binding signal (z-score),Gal(b1-4)Glc,2.75
same,glycan array binding signal (z-score),Gal(b1-4)Glc6S,-0.248
same,glycan array binding signal (z-score),[8],5.11
same,glycan array binding signal (z-score),[9],13.2
same,glycan array binding signal (z-score),Neu5Ac(a2-3)Gal,-0.415
same,glycan array binding signal (z-score),[10],-0.203
same,glycan array binding signal (z-score),[11],2.75
same,glycan array binding signal (z-score),[12],0.435
same,glycan array binding signal (z-score),Neu5Ac(a2-6)Gal(b1-4)Glc,-0.125
same,glycan array binding signal (z-score),[13],-0.317
same,glycan array binding signal (z-score),[14],-0.422
same,glycan array binding signal (z-score),[15],-0.235
same,glycan array binding signal (z-score),[16],0.131
same,glycan array binding signal (z-score),[17],1.27
same,glycan array binding signal (z-score),[18],0.194
"R410P1E11 (Tachypleus tridentatus), TAL2_TACTR (protein) MEKGTPPTHDSDNWMGRAKEIGNGGWDQFQFLFFDPNGYLYAVSNDKLYKASPPQSDTDNWIARATEIGSGGWSGFKFLFFHPNGYLYAVRGQRFYKALPPVSNQD",glycan array binding signal (z-score),[19],-0.187
same,glycan array binding signal (z-score),[20],-0.282
same,glycan array binding signal (z-score),[21],2.74
same,glycan array binding signal (z-score),[22],1.41
same,glycan array binding signal (z-score),[4],5.65
same,glycan array binding signal (z-score),Fuc(a1-4)GlcNAc,-0.369
same,glycan array binding signal (z-score),Gal(a1-4)Gal(b1-4)Glc,-0.323
same,glycan array binding signal (z-score),Gal(b1-3)Gal(b1-4)GlcNAc,-0.622
same,glycan array binding signal (z-score),[23],-0.397
same,glycan array binding signal (z-score),[24],-0.538
same,glycan array binding signal (z-score),[25],-0.52
same,glycan array binding signal (z-score),[26],-0.411
same,glycan array binding signal (z-score),[27],-0.144
same,glycan array binding signal (z-score),Gal3S6S(b1-4)GlcNAc6S,0.451
same,glycan array binding signal (z-score),GalNAc(a1-3)Gal,7.43
same,glycan array binding signal (z-score),[8],3.25
same,glycan array binding signal (z-score),[9],10.1
same,glycan array binding signal (z-score),[28],-0.751
same,glycan array binding signal (z-score),Man(a1-3)[Man(a1-6)]Man,-0.45
same,glycan array binding signal (z-score),[29],-0.483
same,glycan array binding signal (z-score),[30],-0.515
same,glycan array binding signal (z-score),[31],0.008
same,glycan array binding signal (z-score),[12],0.139
same,glycan array binding signal (z-score),Neu5Ac(a2-8)Neu5Ac,-0.039
MUB70 (Lactobacillus reuteri) (protein) CVHVQYIDGETDQMLRQDDLDGYTDETIPYSTAEGIKKFEGDGYELFKDNFPAGEKFDNDDTNDQFYTVIF,glycan array binding signal (z-score),[32],6.11
same,glycan array binding signal (z-score),[33],1.18
same,glycan array binding signal (z-score),[34],0.155
same,glycan array binding signal (z-score),[35],-0.909
same,glycan array binding signal (z-score),[36],0.348
same,glycan array binding signal (z-score),[18],2.67
same,glycan array binding signal (z-score),[37],1.95
same,glycan array binding signal (z-score),[38],0.109
